# About 83,000 compounds went through this panel and 20% of them were active in at least one assay; those are over-represented in the sample as a whole.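 Treatment: one concentration, 48 hours, 96-well format. Scoring: percent growth, with anything below 10 considered active.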 Activity calls are given as the source filed them.
# Test system: NCI-H23 lung
# Assay: NCI-60 one-dose screen, 48 h (100 = growth as untreated, 0 = no growth, -100 = all killed)
# Details: 10 µM
row,SMILES,growth
1,COc1ccc2c(c1)CC=C1[C@@H]2CC[C@]2(C)C(=O)/C(=N/O)C[C@@H]12,102% (inactive)
2,CC(C)(C)OC(=O)CN1CCc2c(sc3ncnc(N/N=C/c4ccccc4Br)c23)C1,80.2% (inactive)
3,COc1cc(/C=C/c2cc(/C=C/c3ccc(O)c(OC)c3)n(C(=O)Nc3ccccc3Cl)n2)ccc1O,-25.8% (active)
4,O=C(CSc1nnc(-c2ccc(Cl)cc2)o1)Nc1ccc(C(=O)/C=C/c2ccc(Cl)cc2)cc1,87.7% (inactive)
5,Nc1nc(Cn2c(-c3nonc3N)nc3ccccc32)nc(N2CCCCC2)n1,90.5% (inactive)
6,CC(C)N(CCOc1ccc(-c2nc3sccn3c2-c2ccnc(S(C)(=O)=O)n2)cc1)C(C)C,90.3% (inactive)
7,O=C1CSC(=S)N1/N=C/c1ccc(Cl)s1,90.3% (inactive)
8,CCN(CC)CCOC(=O)c1cc(OCc2ccccc2)c(OCc2ccccc2)c(OCc2ccccc2)c1,58.6% (inactive)
9,CNC(=O)c1cc(Oc2ccc3c(c2)sc2nc(-c4ccc(N)cc4)cn23)ccn1,35% (inactive)
10,COc1ccc(-c2cc(-c3ccc(Cl)cc3)nc(SCCCCCCC(=O)NO)n2)cc1OC,42.7% (inactive)
11,O=C(O)COc1c(Cl)cc([N+](=O)[O-])cc1Cl,99% (inactive)
12,COC(=O)C1(O)NC(=C(C#N)C#N)C(C#N)=C1C(=O)c1ccc(OC)c(OC)c1 (centres undefined),103% (inactive)
13,COc1ccc(C2=Cn3c(CCC(=O)c4nc5ccccc5[nH]4)nnc3SC2)cc1,94.5% (inactive)
14,COc1cc2cc(Oc3ccc(NC(=O)c4cc(C(F)(F)F)cc(C(F)(F)F)c4)cc3)c(C)nc2cc1OC,32.6% (inactive)

# — PubChem BioAssay (NCI)
